From PubChem
Shown are actives, neighbours in structure and some others; about 21% of the full set was active somewhere.
RORgamma inh: inhibitors of mouse ROR gamma transcriptional activity; AID 2551; Drosophila S2 Gal4-RORgamma UAS-luciferase reporter, 20 h; actives 5.4% (n = 310,000); Potency, µM (doses to about 53.6 µM), for the others: at the highest dose activity change, negative = inhibition, hits mostly inhibitors; further: potency means the concentration at half of the fitted maximal effect; nearly all actives have a fitted effect of over 60% in size
Target sequence (P51450 whole entry, looked up, the tested form may be a part): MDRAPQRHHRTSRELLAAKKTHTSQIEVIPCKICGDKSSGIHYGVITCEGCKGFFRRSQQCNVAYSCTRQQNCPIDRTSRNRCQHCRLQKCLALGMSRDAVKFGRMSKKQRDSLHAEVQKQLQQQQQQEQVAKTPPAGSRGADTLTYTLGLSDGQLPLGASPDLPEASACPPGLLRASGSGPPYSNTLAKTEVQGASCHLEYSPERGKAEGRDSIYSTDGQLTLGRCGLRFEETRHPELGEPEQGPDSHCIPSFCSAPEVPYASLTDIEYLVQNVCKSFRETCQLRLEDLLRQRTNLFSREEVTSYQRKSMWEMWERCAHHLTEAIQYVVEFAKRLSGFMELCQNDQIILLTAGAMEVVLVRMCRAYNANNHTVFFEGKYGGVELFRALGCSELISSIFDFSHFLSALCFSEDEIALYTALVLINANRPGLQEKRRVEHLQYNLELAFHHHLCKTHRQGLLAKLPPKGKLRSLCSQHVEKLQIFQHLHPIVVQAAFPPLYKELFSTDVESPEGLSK
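Stably transfected Drosophila Schneider cells are the test system, with ROR gamma fused to Gal4 and luciferase under UAS control; luminescence is read after 20 hr of 700 uM copper sulfate induction at ambient temperature.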
DT40 TDP1 CPT: growth inhibition of DT40 Tdp1-/-;hTDP1 cells with camptothecin (screen for TDP1 inhibitors) | actives 12% (n = 420,000) | AID 686979 | chicken DT40 Tdp1-/-;hTDP1 cells + 20 nM CPT, ATP luminescence, 48 h | Potency, µM (doses to about 46.2 µM), inactives show at the top dose activity change, negative = growth inhibition, hits mostly inhibitors; further: potency means the concentration at half of the fitted maximal effect; nearly all actives have a fitted effect of over 55% in size
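Chicken DT40 Tdp1-/- cells complemented with human TDP1, 400 cells/well, exposed to compounds plus 20 nM camptothecin for at least 48 h at 37 C; viability read as ATP content by CellTiter-Glo luminescence.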
VP16 counter: Gal4-VP16 reporter inhibition counter-screen | Drosophila S2 Gal4-VP16 UAS-luciferase, luminescence, 20 h | Potency, µM (series often up to 53.6 µM), for the others: at the highest dose activity, negative = inhibition, most hits filed as inhibitors | actives 3.5% (n = 310,000) | AID 2546;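 further: Gal4-VP16 expression switched on by copper sulfate through the metallothionein promoter; potency means the concentration at half of the fitted maximal effect; nearly all actives have a fitted effect of over 50% in size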
TDP1 cell noCPT: qHTS for Inhibitors of human tyrosyl-DNA phosphodiesterase 1 (TDP1): qHTS in cells in absence of CPT | actives 15% (n = 420,000) | DT40 Tdp1-/- hTDP1 cells, no CPT, ATP luminescence, 48 h | Potency, µM (doses to about 46.2 µM), without a hit: top-dose activity change, negative = growth inhibition, actives largely listed as inhibitors; further: potency means the concentration at half of the fitted maximal effect; nearly all actives have a fitted effect of over 55% in size
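Camptothecin absent (DMSO only). Human TDP1-complemented DT40 knockout cells, 400 cells/well, 37 °C for minimum 48 hr; ATP measured via CellTiter-Glo, 30 min dark incubation, luminescence.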
IL-1B inflam inh: blocks inflammasome-driven IL-1 beta release; THP-1 LPS/ATP IL-1B secretion, AlphaLISA, 16 h; hits give low values; activity change, % at 57.5 µM; actives 4.7% (n = 360,000); AID 743279; in the data active means activity change below about -50%; inconclusive means mostly about -30% to -49%
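Secreted IL-1B measured by AlphaLISA bead assay after 16 h compound exposure of THP-1 cells; compounds (final up to 57.5 uM) added 1 h before LPS (250 ng/mL) and ATP (1.25 mM) stimulation; lower signal means less secretion.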
ELG1 repair inh: blocks ELG1-dependent DNA repair in HEK293T cells; HEK293T ELG1-luciferase reporter, luminescence, 16 h; DNA damage induced by 5-fluorouridine; Potency, µM (series often up to 46.1 µM), for inactives: top-dose activity change, negative = inhibition, usual class: inhibitors; actives 2.3% (n = 330,000); further: potency means the concentration at half of the fitted maximal effect; nearly all actives have a fitted effect of over 55% in size
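HEK293T cells expressing luciferase-tagged ELG1 (2,000/well) received 5-Fluorouridine plus compound or DMSO for 16 hr at 37 °C. Luciferase was read by ONE-Glo luminescence after 30 min at room temperature.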
Numbers without * were called inactive. Unless noted, the call rests on the fitted dose curve; in most records, active means well fitted curve in the direction sought with a large enough effect; inconclusive means small, poorly fitted or top-dose-only effect, or another doubt; inactive means no such curve, though single readings can be large; an effect the other way counts as inactive or inconclusive. On the % scale 0 is the no-effect control and ±100 the full control effect.

What do the screens show for `COc1ccc(NC(=S)N2CCN(c3ccc([N+](=O)[O-])cc3)CC2)cc1OC`?
RORgamma inh: inconclusive; DT40 TDP1 CPT: 10µM*; VP16 counter: 7.1µM*; TDP1 cell noCPT: 12µM*; IL-1B inflam inh: -3; ELG1 repair inh: 13µM*

Results for Cc1c(C)c2c(c(C)c1O)CC[C@@](C)(CCC[C@@H](C)CCC[C@@H](C)CCCC(C)C)O2 ?
RORgamma inh: -13%; VP16 counter: -1%

How did O=C(Nc1nnc(SCc2ccccc2F)s1)C1=COCCO1 do in these assays?
RORgamma inh: inconclusive; DT40 TDP1 CPT: 3%; VP16 counter: inconclusive; TDP1 cell noCPT: 6%; IL-1B inflam inh: 0; ELG1 repair inh: inconclusive

What do the screens show for `CC(=O)c1c(C)[nH]c(C(=O)Nc2cccc(S(=O)(=O)N3CCOCC3)c2)c1C`?
RORgamma inh: -26%; DT40 TDP1 CPT: inconclusive; VP16 counter: -7%; TDP1 cell noCPT: inconclusive; IL-1B inflam inh: 67; ELG1 repair inh: inconclusive

What do the screens show for `O=C(NCC1Cc2cccc(-c3cccnc3)c2O1)c1ccc2cc[nH]c2c1` (configuration not stated)?
DT40 TDP1 CPT: 2.9µM*; TDP1 cell noCPT: 26µM*

Results for CCc1ccc(N2C=C(C(=O)OC)C(c3ccccc3F)C(C#N)=C2N)cc1 (configuration not stated) ?
DT40 TDP1 CPT: inconclusive; TDP1 cell noCPT: 23µM*; IL-1B inflam inh: -21

How did Cc1ccc(-c2csc(NC(=O)CSc3nc(C)cs3)n2)cc1 do in these assays?
RORgamma inh: -21%; DT40 TDP1 CPT: inconclusive; VP16 counter: -1%; TDP1 cell noCPT: 16µM*; IL-1B inflam inh: -15; ELG1 repair inh: inconclusive

Results for CCCCNC(=O)C1(C)CCCCN1C(=O)c1cc(-c2ccccc2)cs1 (configuration not stated) ?
DT40 TDP1 CPT: 13µM*; TDP1 cell noCPT: 8.2µM*; IL-1B inflam inh: 33

Results for CCOc1ccc(N/C(N)=N/c2nc(CSc3nnnn3-c3ccccc3)cc(=O)[nH]2)cc1 ?
RORgamma inh: 23%; DT40 TDP1 CPT: 16µM*; VP16 counter: 3%; TDP1 cell noCPT: inconclusive; IL-1B inflam inh: 0; ELG1 repair inh: -1%

Results for CCOc1ccc(-n2ccnc2SCC(=O)N2CCCc3ccccc32)cc1 ?
RORgamma inh: 7.1µM*; DT40 TDP1 CPT: inconclusive; VP16 counter: inconclusive; TDP1 cell noCPT: inconclusive; IL-1B inflam inh: inconclusive; ELG1 repair inh: inconclusive

What do the screens show for `CCC(C)(C)NC(=O)C(c1cccn1C)N(Cc1ccc(OC)cc1)C(=O)Cn1nnc2ccccc21` (configuration not stated)?
RORgamma inh: -18%; DT40 TDP1 CPT: inconclusive; VP16 counter: inconclusive; TDP1 cell noCPT: inconclusive; IL-1B inflam inh: 47; ELG1 repair inh: inconclusive

Results for COc1ccc2nc(N(Cc3cccnc3)C(=O)C3CCCCC3)sc2c1 ?
DT40 TDP1 CPT: inconclusive; TDP1 cell noCPT: -30%

What do the screens show for `O=C(/C=C/c1cccc([N+](=O)[O-])c1)Nc1ccc(NC(=O)c2cccs2)cc1`?
RORgamma inh: -23%; DT40 TDP1 CPT: 5%; VP16 counter: 1%; TDP1 cell noCPT: 3%; IL-1B inflam inh: 8; ELG1 repair inh: 7%

What do the screens show for `Cc1cccn2c(=O)c3cc(C#N)c(=NC(=O)c4cccs4)n(CCCOC(C)C)c3nc12`?
RORgamma inh: -10%; DT40 TDP1 CPT: inconclusive; VP16 counter: -12%; TDP1 cell noCPT: 18µM*; IL-1B inflam inh: -16; ELG1 repair inh: 0%

Results for COc1cccc(-c2nn(C)c3sc(C(=O)NCc4ccccn4)cc23)c1 ?
RORgamma inh: 12%; DT40 TDP1 CPT: inconclusive; VP16 counter: -20%; TDP1 cell noCPT: -30%; IL-1B inflam inh: inconclusive; ELG1 repair inh: inconclusive

What do the screens show for `O=C(O)c1nn(CC(=O)N2CCN(c3ncc(C(F)(F)F)cc3Cl)CC2)c(=O)c2ccccc12`?
RORgamma inh: inconclusive; DT40 TDP1 CPT: -25%; VP16 counter: inconclusive; TDP1 cell noCPT: 16µM*; IL-1B inflam inh: -6; ELG1 repair inh: -5%
